In PubChem BioAssay (Tox21):
“And” between values parts separate entries of the source, which are not always exact repeats. Equal entries are not always repeated. Results filed as inconclusive are left out. Where a call stands in place of a potency, no number is given. A structure can be active in one record and inactive in another. The source made the active and inactive calls. Unless noted, the call rests on the fitted dose curve; in most records, active means well fitted curve in the direction sought with a large enough effect in the repeat runs; inconclusive means weak or mixed curves; inactive means no such curve, though single readings can be large; an effect the other way counts as inactive or inconclusive.

Assays:
[1] = qHTS assay to identify small molecule agonists of the constitutive androstane receptor (CAR) signaling pathway - cell viability counter screen (AID 1224836); further: nearly all actives have a fitted effect of over 45% in size; further: potency means the concentration at half of the fitted maximal effect
Procedure, shortened: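 HepG2 cells stably carrying hCAR and a CYP2B6-2.2kb reporter; 15-concentration compounds plus PK11195 (final 0.75 uM), 23 hr at 37 C/5% CO2. Viability read by CellTiter-Fluor fluorescence.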

[2] = qHTS assay to identify small molecule antagonists of the constitutive androstane receptor (CAR) signaling pathway - cell viability counter screen (AID 1224837); further: series mostly up to about 92 µM; nearly all actives have a fitted effect of over 45% in size
Procedure, shortened: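 Read-out: CellTiter-Fluor fluorescence after 23 hr at 37 C/5% CO2. Cells: HepG2 double-stable for hCAR and CYP2B6-2.2kb. Compounds tested at 15 concentrations in the presence of CITCO, final concentration 50 nM.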

[3] = molecular target: Nuclear receptor subfamily 1 group I member 3 (Homo sapiens) (UniProt Q14994); test: qHTS assay to identify small molecule antagonists of the constitutive androstane receptor (CAR) signaling pathway (AID 1224838);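 further: HepG2 cells stably expressing hCAR with CYP2B6 luciferase reporter stimulated by CITCO; nearly all actives have a fitted effect of over 40% in size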
Procedure, shortened: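 Read-out: ONE-Glo luciferase luminescence after 30 min at room temperature. HepG2-CYP2B6-hCAR double-stable cells, compounds in 15-point titration plus 50 nM CITCO final, 24 h at 37 C/5% CO2.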

[4] = molecular target: Nuclear receptor subfamily 1 group I member 3 (Homo sapiens) (UniProt Q14994); test: qHTS assay to identify small molecule agonists of the constitutive androstane receptor (CAR) signaling pathway (AID 1224839); further: nearly all actives have a fitted effect of over 15% in size; further: potency means the concentration at half of the fitted maximal effect;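 on activation: HepG2 cells stably carrying human CAR and a CYP2B6 luciferase reporter; series mostly up to about 92 µM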
Procedure, shortened: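 HepG2 cells stably co-transfected with hCAR and a CYP2B6-2.2kb luciferase reporter; compounds at 15 concentrations with 0.75 uM PK11195 present. After 24 hr at 37 C, luciferase read by ONE-Glo luminescence.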

[5] = qHTS assay to identify small molecule antagonists of the estrogen related receptor signaling pathway with the pleiotropic PPARgamma coactivator (PGC) from Tox21 10K library - cell viability counter screen (AID 1224840; active means well fitted cell-killing curve with a large enough effect in the repeat runs, not every such curve was filed as active; further: nearly all actives have a fitted effect of over 40% in size)
Procedure, shortened: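 Fluorescence read-out of CellTiter-Fluor viability reagent, added after cells had been exposed to compound in DMSO for 17.5 h at 37 C; 30 min development at 37 C/5% CO2. Cells: PGC/ERR line, 2,000/well.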

[6] = molecular target: Thyrotropin receptor (Homo sapiens) (UniProt P16473); test: qHTS assay to identify small molecule agonists of the thyroid stimulating hormone receptor (TSHR) signaling pathway (AID 1224843; calls by dose curve; further: nearly all actives have a fitted effect of over 45% in size; further: potency means the concentration at half of the fitted maximal effect)
Procedure, shortened: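 Using 15 concentrations per compound in triplicate, cAMP production was monitored in TSHR-HEK293 cells after 30 min compound incubation at RT; HTRF reagents followed, with fluorescence intensity recorded after 1 h.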

[7] = qHTS assay to identify small molecule agonists of the hypoxia (HIF-1) signaling pathway - cell viability counter screen (AID 1224844; calls by dose curve; further: nearly all actives have a fitted effect of over 50% in size; further: potency means the concentration at half of the fitted maximal effect)
Procedure, shortened: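 CellTiter-Glo luminescence read-out, 30 min RT, taken in the same wells as the beta-lactamase HRE reporter assay; HRE-bla ME-180 cells, 0.5% dialyzed FBS, 17 hr compound treatment at 37C, 5% CO2.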

[8] = qHTS assay to identify small molecule agonists of H2AX (AID 1224845; active means well fitted activation curve with a large enough effect in the signal ratio in the repeat runs, not every such curve was filed as active; the % refers to the signal ratio)
Procedure, shortened: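 Wild-type CHO-K1 cells plated overnight, then exposed 3 hr at 37C to compounds at 15 concentrations (0.76% DMSO). Lysed, then HTRF anti-pH2AX(S139)-cryptate/anti-H2AX-d2 detection after 24 hr at room temperature; emissions 665 and 620 nm.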

[9] = qHTS assay to identify small molecule agonists of the hypoxia (HIF-1) signaling pathway (AID 1224846; active means well fitted activation curve with a large enough effect in the signal ratio in the repeat runs, not every such curve was filed as active; the % refers to the signal ratio)
Procedure, shortened: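 Beta-lactamase FRET read-out (CCF4-AM substrate) from ME-180 cells carrying an HRE-driven bla reporter, after 17 hrs compound exposure at 37C/5% CO2. Cells were seeded at 2,000 per well in 0.5% dialyzed FBS medium and preincubated 5 hrs.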

[10] = qHTS assay to identify small molecule agonists of H2AX - cell viability counter screen (AID 1224847; calls by dose curve; further: top concentration of the series differs between compounds; nearly all actives have a fitted effect of over 30% in size)
Procedure, shortened: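 CHO-K1 cells plated overnight at 37C, then exposed 3 h at 37C to compounds at 15 concentrations (0.76% DMSO final). Viability by CellTiter-Glo luminescence after 30 min at room temperature.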

[11] = qHTS RealTime-Glo MT Cell Viability Assay in HepG2 cells - 24 hour (AID 1224867); further: nearly all actives have a fitted effect of over 50% in size
Procedure, shortened: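 qHTS, HepG2, 600 cells/well, RealTime-Glo (NanoLuc + prosubstrate) added with cells; 5 h preincubation; DMSO compound addition; 37 C; luminescence at 0/8/16/24/32/40 h.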

[12] = qHTS RealTime-Glo MT Cell Viability Assay in HEK293 cells - 32 hour (AID 1224868); further: nearly all actives have a fitted effect of over 50% in size; further: potency means the concentration at half of the fitted maximal effect
Procedure, shortened: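 Assay medium contained NanoLuc luciferase plus cell-permeant prosubstrate, added with HEK293 cells at 600 cells/well. After 5 h at 37 C/5% CO2 compounds were added; plates stayed at 37 C for 40 h with serial luminescence reads.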

[13] = A CellTox Green Cytotoxicity Assay to monitor cytotoxicity in HEK293 cells - 0 hour (AID 1224869); further: nearly all actives have a fitted effect of over 50% in size; further: potency means the concentration at half of the fitted maximal effect
Procedure, shortened: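 Read-out: fluorescence of a cell-impermeant cyanine dye staining DNA of dead cells, proportional to cytotoxicity. HEK293, 600 cells/well with reagent, compound (23 nL DMSO) added after 5 h; reads at 0, 8, 16, 24, 32, 40 h.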

[14] = molecular target: Luciferin 4-monooxygenase (Photinus pyralis) (UniProt P08659); test: qHTS assay to identify small molecule inhibitors of firefly luciferase (AID 1224835); further: nearly all actives have a fitted effect of over 25% in size; further: potency means the concentration at half of the fitted maximal effect
Procedure, shortened: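 Quantitative HTS format; KM concentrations of both substrates. Purified P. pyralis FLuc activity quantified from luminescence images.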

[15] = qHTS assay to identify small molecule antagonists of the estrogen related receptor signaling pathway with the pleiotropic PPARgamma coactivator (PGC) from Tox21 10K library (AID 1224841; call rule not given here)
Procedure, shortened: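 Luminescence read-out (One-Glo luciferase reagent, 30 min at room temperature) from PGC/ERR cells exposed to DMSO-dissolved test compounds for 18 h at 37 C; cells, 2,000 per well, had been preincubated 6 h before compound transfer.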

[16] = qHTS assay to identify small molecule agonists of the estrogen related receptor signaling pathway with the pleiotropic PPARgamma coactivator (PGC) from Tox21 10K library (AID 1224842); further: nearly all actives have a fitted effect of over 15% in size
Procedure, shortened: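 PGC/ERR reporter cells (NTP line) were seeded 2,000 per well, rested 6 h at 37 C/5% CO2, then pin-dosed with compounds in DMSO for 18 h at 37 C; luciferase read by One-Glo luminescence after 30 min at room temperature.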

[17] = qHTS assay to identify small molecule antagonists of the estrogen related receptor (ERR) signaling pathway from Tox21 library (AID 1224848); further: nearly all actives have a fitted effect of over 50% in size
Procedure, shortened: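 Tox21 10K compounds in DMSO tested for ERR pathway antagonism in NTP's ERR cell line; 18 h, 37 C exposure; ONE-Glo luminescence.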

Sequence of Thyrotropin receptor (Homo sapiens) (P16473 whole entry, looked up): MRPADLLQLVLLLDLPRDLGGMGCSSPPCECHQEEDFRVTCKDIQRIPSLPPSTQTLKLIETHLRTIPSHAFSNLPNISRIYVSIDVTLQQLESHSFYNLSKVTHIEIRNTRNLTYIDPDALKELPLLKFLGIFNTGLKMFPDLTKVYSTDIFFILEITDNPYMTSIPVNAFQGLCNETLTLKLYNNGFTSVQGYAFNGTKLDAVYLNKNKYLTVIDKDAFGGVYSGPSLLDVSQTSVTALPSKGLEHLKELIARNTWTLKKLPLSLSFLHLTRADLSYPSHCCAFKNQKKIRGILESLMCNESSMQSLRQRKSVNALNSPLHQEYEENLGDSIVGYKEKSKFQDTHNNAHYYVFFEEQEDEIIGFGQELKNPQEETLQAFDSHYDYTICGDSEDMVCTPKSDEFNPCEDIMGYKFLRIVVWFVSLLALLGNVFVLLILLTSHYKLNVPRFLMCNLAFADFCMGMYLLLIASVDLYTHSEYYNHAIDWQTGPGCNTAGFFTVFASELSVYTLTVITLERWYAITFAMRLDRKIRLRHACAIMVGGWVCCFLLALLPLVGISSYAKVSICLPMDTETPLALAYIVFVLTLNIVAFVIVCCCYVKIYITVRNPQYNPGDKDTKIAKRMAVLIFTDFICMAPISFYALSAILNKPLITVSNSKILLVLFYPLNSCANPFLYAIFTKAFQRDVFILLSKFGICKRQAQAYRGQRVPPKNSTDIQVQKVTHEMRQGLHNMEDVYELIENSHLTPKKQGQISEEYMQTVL
Sequence of Nuclear receptor subfamily 1 group I member 3 (Homo sapiens) (Q14994 whole entry, looked up): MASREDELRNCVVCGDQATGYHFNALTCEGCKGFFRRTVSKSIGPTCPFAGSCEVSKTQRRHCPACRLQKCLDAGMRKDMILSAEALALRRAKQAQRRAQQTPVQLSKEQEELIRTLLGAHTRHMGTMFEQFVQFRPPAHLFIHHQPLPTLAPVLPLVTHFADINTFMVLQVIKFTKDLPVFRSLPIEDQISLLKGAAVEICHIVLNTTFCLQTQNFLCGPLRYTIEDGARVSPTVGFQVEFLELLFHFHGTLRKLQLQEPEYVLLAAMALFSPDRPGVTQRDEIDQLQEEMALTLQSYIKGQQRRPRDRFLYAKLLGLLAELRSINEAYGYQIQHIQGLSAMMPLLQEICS
Sequence of Luciferin 4-monooxygenase (Photinus pyralis) (P08659 whole entry, looked up): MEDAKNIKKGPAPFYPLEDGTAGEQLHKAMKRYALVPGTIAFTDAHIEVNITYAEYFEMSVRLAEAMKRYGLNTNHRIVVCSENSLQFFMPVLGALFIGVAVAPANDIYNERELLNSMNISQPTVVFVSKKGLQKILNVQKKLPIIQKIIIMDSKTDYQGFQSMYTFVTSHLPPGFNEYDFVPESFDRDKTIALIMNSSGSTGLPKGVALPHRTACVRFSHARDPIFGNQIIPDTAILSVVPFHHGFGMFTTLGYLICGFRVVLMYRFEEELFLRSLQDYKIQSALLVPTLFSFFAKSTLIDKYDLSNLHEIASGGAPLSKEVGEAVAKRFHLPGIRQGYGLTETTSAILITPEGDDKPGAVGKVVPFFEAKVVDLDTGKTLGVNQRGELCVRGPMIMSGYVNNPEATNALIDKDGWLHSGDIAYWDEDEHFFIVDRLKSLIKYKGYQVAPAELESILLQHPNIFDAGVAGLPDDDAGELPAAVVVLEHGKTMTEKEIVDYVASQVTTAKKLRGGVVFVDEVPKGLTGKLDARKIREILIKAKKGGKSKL

Row | SMILES | Potency [1] | Potency [2] | Potency [3] | Potency [4] | Potency [5] | Potency [6] | Potency [7] | Potency [8] | outcome [9] | Potency [10] | Potency [11] | Potency [12] | Potency [13] | Potency [14] | Potency [15] | Potency [16] | Potency [17]
1 | NC(=O)NNc1ccccc1 | inactive | inactive | inactive | inactive | inactive | inactive | inactive | inactive | inactive | inactive | inactive | inactive | inactive |  |  |  | 
2 | COCC(=O)O | inactive | inactive |  |  | inactive | inactive | inactive | inactive | inactive | inactive | inactive | inactive | inactive | inactive |  |  | 
3 | CCCCCC/C=C/CCCCCCCC(=O)O | inactive | inactive | inactive | inactive | inactive | inactive | inactive | inactive | inactive | inactive | inactive | inactive | inactive | inactive and 71 µM (active) |  |  | 
4 | c1ccc2ccccc2c1 | inactive | inactive |  |  | inactive | inactive | inactive |  | inactive | inactive | inactive | inactive | inactive | inactive | inactive | inactive | inactive
5 | Oc1ccc2ccccc2c1N=Nc1ccccc1 | 48.5 µM (active) and 30.6 µM (active) |  | inactive | 30.6 µM (active) and 21.7 µM (active) |  | inactive | inactive | inactive | inactive |  | inactive | inactive | inactive | 12.6 µM (active) and 22.4 µM (active) |  |  | 
6 | C=C1CC[C@H](O)CC1=C/C=C1\CCC[C@]2(C)[C@@H]([C@H](C)/C=C/[C@H](C)C(C)C)CC[C@@H]12 | inactive | inactive | inactive |  | inactive | 21.5 µM (active) and 34.4 µM (active) | 43.3 µM (active) and 34.7 µM (active) |  |  |  | inactive | 48.5 µM (active) and 43.6 µM (active) | inactive | inactive |  |  | 
7 | Oc1ccc2ccccc2c1 | inactive |  |  |  | inactive | inactive | 35.5 µM (active) |  | inactive | inactive | inactive | inactive | inactive |  |  |  | 
8 | CCCCCCCCCC(=O)O | inactive | inactive |  |  | inactive | inactive | inactive | inactive | inactive | inactive | inactive | inactive | inactive |  | inactive | inactive | inactive
9 | NCc1cccc(CN)c1 | inactive | inactive | inactive | inactive | inactive | inactive | inactive |  | inactive | inactive | inactive | inactive | inactive | inactive |  |  | 
10 | CC1COc2ccccc2N1C(=O)C(Cl)Cl (stereo unspecified) | 27.3 µM (active) |  | inactive | 48.5 µM (active) | inactive | inactive | inactive |  | inactive | inactive | inactive | inactive | inactive | inactive |  |  | 
11 | Nc1cc(-c2ccncc2)c[nH]c1=O | inactive | inactive |  |  | inactive | inactive | inactive |  |  | inactive | inactive | inactive | inactive | inactive | inactive | inactive | inactive
12 | CC(C)(C)C1CCC(O)CC1 (stereo unspecified) | inactive | inactive | inactive | inactive | inactive | inactive | inactive | inactive | inactive | inactive | inactive | inactive | inactive |  |  |  | 
13 | NS(=O)(=O)c1cc2c(cc1Cl)NC=NS2(=O)=O | inactive | inactive | inactive |  | inactive | inactive | inactive | inactive | inactive | inactive | inactive | inactive | inactive | inactive |  |  | 
14 | Nc1nc2ncc(CNc3ccc(C(=O)N[C@@H](CCC(=O)O)C(=O)O)cc3)nc2c(=O)[nH]1 | inactive | inactive | inactive | inactive | inactive | inactive | inactive | inactive |  | inactive | inactive | inactive | inactive | inactive |  |  | 
15 | CCc1ccccc1O | inactive | inactive | inactive | inactive | inactive | inactive | inactive |  | inactive | inactive | inactive | inactive | inactive | inactive |  |  | 
16 | CCCCC/C=C\C/C=C\CCCCCCCC(=O)OC | inactive | inactive | inactive | inactive | inactive | inactive | inactive | inactive | inactive | inactive | inactive | inactive | inactive | inactive |  |  | 
17 | C=C(C)C(=O)OCC(CC)(COC(=O)C(=C)C)COC(=O)C(=C)C | inactive |  | inactive | inactive | inactive | inactive | inactive |  | inactive |  | inactive | inactive | inactive and 42.9 µM (active) | inactive |  |  | 
18 | Cc1ccc(C(=O)O)o1 | inactive | inactive | inactive | inactive | inactive | inactive | inactive | inactive | inactive | inactive | inactive | inactive | inactive | inactive |  |  | 
